Assay results reported in PubChem BioAssay.
A number with no mark means an inactive call. The rule behind the calls is not given here.

Biological target: Pantothenate synthetase (Mycobacterium tuberculosis (strain ATCC 25618 / H37Rv)) (UniProt P9WIL5)
Assay: Coupled enzyme confirmation of inhibitors against recombinant Mtb PanC (AID 375);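 note: 0% = full reaction with vehicle and 100% = no enzyme background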
Conditions: coupled enzyme assay; at 10 µM, stronger effect = higher value

Chain of Pantothenate synthetase (Mycobacterium tuberculosis (strain ATCC 25618 / H37Rv)) (P9WIL5 whole entry, looked up): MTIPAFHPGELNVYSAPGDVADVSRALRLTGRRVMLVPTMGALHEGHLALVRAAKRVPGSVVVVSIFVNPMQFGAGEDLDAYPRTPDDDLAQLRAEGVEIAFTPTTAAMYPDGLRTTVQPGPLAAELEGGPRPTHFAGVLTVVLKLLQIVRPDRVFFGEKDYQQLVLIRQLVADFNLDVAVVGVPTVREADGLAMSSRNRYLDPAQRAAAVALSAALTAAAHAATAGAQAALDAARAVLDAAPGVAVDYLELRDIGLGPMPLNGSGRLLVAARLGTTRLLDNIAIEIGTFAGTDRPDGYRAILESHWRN

Row | SMILES | inhibition
1 | CC(C)CCNC(=O)C(c1cccs1)N(CC1CCCO1)C(=O)Cn1nnc2ccccc21 (stereo not drawn) | 0%
2 | CN1C(=O)CCC1(O)c1ccccc1 (stereo not drawn) | 0%
3 | C/C(N)=C(/C#N)C(=O)CSc1nnc(Nc2cccc(C)c2)s1 | 0%
4 | O=S(=O)(NCc1ccc(Cl)cc1)c1cnc[nH]1 | 0%
5 | CCN1CCN(C(CNC(=O)c2ccc3c(c2)OCO3)c2cccnc2)CC1 (stereo not drawn) | 0%
6 | Clc1ccc(Cn2ncc3c(NCc4cccnc4)ncnc32)cc1 | 0%
7 | CC(C)OC(=O)C(CC(=O)O)NCc1ccccc1 (stereo not drawn) | 1%
8 | CC1(C)CC2CC(C)(CN2S(=O)(=O)c2ccc(N)cc2)C1 (stereo not drawn) | 0%
9 | CCOc1ccc(NC(=O)CN(c2cc(C)cc(C)c2)S(=O)(=O)c2c(C)noc2C)cc1 | 7%
10 | COc1cc(C2N=C(c3ccccc3)NO2)cc(Br)c1O (stereo not drawn) | 4%
11 | CCOC(=O)N1CCN(CC(=O)c2c(C)[nH]c3ccccc23)CC1 | 0%
12 | O=C1c2ccccc2S(=O)(=O)N1CC(O)Cn1c2ccccc2c2ccccc21 (stereo not drawn) | 0%
13 | COc1ccc(-c2coc3cc(O)cc(O)c3c2=O)cc1 | 5%
14 | COc1cccc(CNC(=O)C2CCN(c3cnccn3)CC2)c1 | 0%
15 | CCc1cccc(NC(=O)CCc2nc(-c3cccs3)no2)c1 | 0%
16 | CC1CN(Cc2nc3c(c(=O)[nH]c(=O)n3C)n2CC(N)=O)CC(C)O1 (stereo not drawn) | 4%
17 | CC(=O)C1=C(N2CCCCC2)CCC1=O | 0%
18 | CCCCCn1c2nc3ccccc3nc2c2c(=O)n(CC(C)C)cnc21 | 7%
19 | COc1cc(NC(=O)c2ccc(COCC(F)(F)F)o2)cc(OC)c1OC | 7%
20 | Cc1nc2ccccc2c2oc(C(=O)N3CCC(N4CCCCC4)CC3)cc12 | 0%
21 | C=CCn1c(C)cc(C(=O)CSc2nc3ccccc3c(=O)[nH]2)c1C | 0%
22 | CCCn1c(O)c(CN2CCCC(C)C2)c(C)c(C#N)c1=O (stereo not drawn) | 10%
23 | CC(C)(C)C(=O)Oc1cc(N)n(S(=O)(=O)c2ccccc2)n1 | 0%
24 | COc1ccc(/C(O)=C2/C(=O)C(=O)N(CCCN(C)C)C2c2ccco2)cc1Cl (stereo not drawn) | 0%

Row | SMILES | inhibition
25 | CNC(=O)CSc1nc2c(c(=O)n(C)c(=O)n2C)n1Cc1ccc(C)cc1 | 0%
26 | CC(C)=CC/C=C1\CCC(C(=O)O)C(C(=O)O)C1 (stereo not drawn) | 0%
27 | Cc1cc(C)nc(/N=C2\NC(=O)CC(C(=O)O)N2c2ccc(Cl)cc2)n1 (stereo not drawn) | 0%
28 | Cc1ccc(C)c(N2CCN(CCCNC(=O)Cn3cc4c(n3)CCC(C)C4)CC2)c1 (stereo not drawn) | 8%
29 | Nc1nonc1N1CCCCC1 | 0%
30 | O=C(OCC(=O)c1cccs1)C1=COCCO1 | 0%
31 | COc1cccc(C(=O)OCn2nnc3ccccc3c2=O)c1OC | 0%
32 | Cc1ccc(-c2cc(C(F)F)nc(NCC3CCCO3)n2)cc1 (stereo not drawn) | 3%
33 | COCCNC(=O)C(C)OC(=O)c1nsc(Cl)c1Cl (stereo not drawn) | 0%
34 | Cc1[nH]nc2c1C1(C(=O)N(Cc3ccc(Cl)cc3)c3ccccc31)C(C#N)=C(N)O2 (stereo not drawn) | 0%
35 | CC(C)CCSc1nc2c(c(=O)[nH]c(=O)n2C)n1CCCc1ccccc1 | 0%
36 | CCN1CCN(c2c(Cl)cccc2NC(=O)c2ccco2)CC1 | 9%
37 | CCSCCC(NC1=CC(=O)CC(C)(C)C1)C(=O)O (stereo not drawn) | 0%
38 | COCCNC(=O)CN(C)S(=O)(=O)c1ccc(Br)cc1 | 0%
39 | C=CCSc1nnc(-c2cccnc2)o1 | 0%
40 | CCc1nc2c(cnn2-c2ccc(Cl)cc2)c(=O)n1-c1ccc2c(c1)OCCO2 | 2%
41 | COc1cc(C(N)=O)ccc1OCc1ccccc1 | 3%
42 | c1ccc(-c2ccccc2OCCn2cncn2)cc1 | 5%
43 | CC(c1ccco1)N(C(=O)c1ccc(S(=O)(=O)N2CCCCC2)cc1)c1ccccn1 (stereo not drawn) | 2%
44 | COc1ccc(NC(=O)Nc2ccccc2C)c(OC)c1 | 0%
45 | CC(C)C(=O)Nc1cccc(NC(=O)c2cccnc2)c1 | 1%
46 | CCOC(=O)c1[nH]c2ccc(C)cc2c1N=C(C)N(C)C | 11%
47 | CC1=C(C(=O)OC2CCCC2)C(c2ccc(C)o2)C2=C(CC(c3cccs3)CC2=O)N1 (stereo not drawn) | 0%
48 | O=C(NCc1ccco1)c1cc2sccc2n1Cc1ccccc1 | 0%
